# Inconclusive results are not listed. Entries that show only a call come without a potency. Values without a mark were called inactive. Active and inactive are the calls of the source. Unless noted, the call rests on the fitted dose curve; in most records, active means well fitted curve in the direction sought with a large enough effect in the repeat runs; inconclusive means weak or mixed curves; inactive means no such curve, though single readings can be large; an effect the other way counts as inactive or inconclusive.
# Columns and labels:
# [1] = qHTS assay to identify small molecule agonists of the NFkB signaling pathway (AID 1159509; active means well fitted curve in the direction sought with a large enough effect in the signal ratio in the repeat runs, not every such curve was filed as active; the % refers to the signal ratio; further: series mostly up to about 61 µM)
# How it was run: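 Pathway activation was measured in ME-180 cells stably expressing beta-lactamase under NF-kB response element control. Substrate cleavage was read as the 460/530 nm emission shift after 5 hr compound incubation.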
# [2] = qHTS assay to identify small molecule agonists of the NFkB signaling pathway - cell viability counter screen (AID 1159515; calls by dose curve; further: series mostly up to about 61 µM; nearly all actives have a fitted effect of over 55% in size)
# How it was run: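 Cells are seeded (2,000 NFkB-bla ME-180 per well), rested overnight, and dosed with DMSO-dissolved compounds for 5 hr at 37 C. Viability is then read by CellTiter-Glo luminescence after 30 min at room temperature.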
# [3] = qHTS assay to identify small molecule agonists of the endoplasmic reticulum stress response signaling pathway (AID 1159516; active means well fitted activation curve with a large enough effect in the signal ratio in the repeat runs, not every such curve was filed as active; the % refers to the signal ratio)
# How it was run: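 Cells are seeded at 1,500 per well and incubated overnight. Compounds in DMSO are added for 5 hr at 37 C, then beta-lactamase FRET substrate for 2 hr at room temperature, and fluorescence at 460 and 530 nm is measured.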
# [4] = qHTS assay to identify small molecule agonists of the endoplasmic reticulum stress response signaling pathway - cell viability counter screen (AID 1159517; calls by dose curve;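 further: HeLa cells carrying an ER stress response element beta-lactamase reporter; series mostly up to about 61 µM; nearly all actives have a fitted effect of over 50% in size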)
# How it was run: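 ESRE-bla HeLa cells (1,500/well) were plated overnight at 37 C and exposed to compounds for 5 hr. After the 2 hr beta-lactamase substrate read, CellTiter-Glo went into the same wells, and luminescence was read after 30 min at room temperature.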
# [5] = target: Nuclear receptor ROR-gamma (Homo sapiens) (UniProt P51449); assay: qHTS assay to identify small molecule antagonists of the retinoid-related orphan receptor gamma (ROR-gamma) signaling pathway (AID 1159521; further: nearly all actives have a fitted effect of over 50% in size; further: potency means the concentration at half of the fitted maximal effect)
# How it was run: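 Inducible-expression reporter assay: doxycycline (1 uM final) switched on RORγ in CHO cells bearing a ROR response element-luciferase construct, with test compounds present from 2 h beforehand. Decreased luminescence after 16 h defined antagonist activity.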
# [6] = qHTS assay to identify small molecule agonists of the AP-1 signaling pathway (AID 1159526; calls by dose curve)
# [7] = qHTS assay to identify small molecule antagonists of the retinoid acid receptor (RAR) signaling pathway - cell viability counter screen (AID 1159551); further: nearly all actives have a fitted effect of over 35% in size; further: potency means the concentration at half of the fitted maximal effect
# How it was run: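 Cells (C3RL4) are plated, incubated overnight, dosed with compound in DMSO, then given retinol at 1 uM final. After 6 h at 37 C, CellTiter-Glo is added and luminescence read following 30 min at room temperature.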
# [8] = qHTS assay to identify small molecule antagonists of the retinoic acid receptor (RAR) signaling pathway (AID 1159552; further: nearly all actives have a fitted effect of over 50% in size; further: potency means the concentration at half of the fitted maximal effect)
# How it was run: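 Antagonism of retinol-induced RARE reporter activity was measured in C3RL4 cells. Exposure to compounds and 1 uM final retinol lasted 6 hr at 37 C, with luminescence as endpoint.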
# [9] = qHTS assay to identify small molecule agonists of the retinoic acid receptor (RAR) signaling pathway (AID 1159553); further: potency means the concentration at half of the fitted maximal effect
# How it was run: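 Seed C3RL4 reporter cells at 1,000 per well and incubate overnight at 37 C. Add compounds in DMSO, incubate 6 hr. Add luciferase reagent, wait 30 min at room temperature, read luminescence.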
# [10] = qHTS assay to identify small molecule agonists of the vitamin D receptor (VDR) signaling pathway - cell viability counter screen (AID 743224); further: series mostly up to about 63 µM; nearly all actives have a fitted effect of over 50% in size
# How it was run: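 Cells: VDR-bla, 2,000/well, settled 4 h. Treatment: compounds in DMSO, 16 h, 37C/5% CO2. Readout: CellTiter-Glo luminescence after 30 min RT.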
# [11] = qHTS assay to identify small molecule antagonists of the vitamin D receptor (VDR) signaling pathway - cell viability counter screen (AID 743225); further: nearly all actives have a fitted effect of over 50% in size; further: potency means the concentration at half of the fitted maximal effect
# How it was run: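 Same-well multiplex: following 16 h treatment of HEK 293T cells carrying a UAS-driven beta-lactamase reporter with compound and agonist (3 nM final), and a 2 h FRET substrate step, CellTiter-Glo was added and luminescence read after 30 min.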
# [12] = target: Retinoic acid receptor RXR-alpha (Homo sapiens) (UniProt P19793); assay: qHTS assay to identify small molecule agonists of the RXR signaling pathway (AID 1159527; calls by dose curve; further: nearly all actives have a fitted effect of over 35% in size)
# How it was run: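 Compounds in DMSO were added to RXR-alpha-UAS-bla HEK 293T cells kept in 2% charcoal-stripped serum, and incubated 16 hr at 37 C with 5% CO2. Reporter signal came from a 2 hr B/G FRET substrate step.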
# [13] = qHTS assay to identify small molecule agonists of the RXR signaling pathway - cell viability counter screen (AID 1159529); further: nearly all actives have a fitted effect of over 50% in size; further: potency means the concentration at half of the fitted maximal effect; on activity change, negative = cytotoxicity: series mostly up to about 77 µM
# How it was run: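 Counter screen: CellTiter-Glo luminescence. Cells: RXR-alpha-UAS-bla HEK 293T. Medium: 2% charcoal-stripped FBS. Treatment: 16 h, 37 C. Reagent incubation: 30 min, RT.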
# [14] = qHTS assay to identify small molecule agonists of the AP-1 signaling pathway - cell viability counter screen (AID 1159525; calls by dose curve; further: nearly all actives have a fitted effect of over 55% in size)
# How it was run: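 Intracellular ATP by Cell Titer Glo luminescence (30 min, RT) in the same ME-180 AP-1-bla wells after the 5 h compound exposure at 37 °C. Normalised to tetra n-octyl ammonium bromide and DMSO controls.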
# [15] = qHTS assay to identify small molecule antagonists of the retinoid-related orphan receptor gamma (ROR-gamma) signaling pathway - cell viability counter screen (AID 1159520); further: nearly all actives have a fitted effect of over 50% in size
# How it was run: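 Cytotoxicity was read from cellular ATP (CellTiter-Glo luminescence) after 16 hr at 37 C with 1 uM doxycycline induction. The inducer was added 2 hr after compound transfer to Tet-on ROR gamma CHO cells.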
# Retinoic acid receptor RXR-alpha (Homo sapiens), sequence (P19793 whole entry, looked up): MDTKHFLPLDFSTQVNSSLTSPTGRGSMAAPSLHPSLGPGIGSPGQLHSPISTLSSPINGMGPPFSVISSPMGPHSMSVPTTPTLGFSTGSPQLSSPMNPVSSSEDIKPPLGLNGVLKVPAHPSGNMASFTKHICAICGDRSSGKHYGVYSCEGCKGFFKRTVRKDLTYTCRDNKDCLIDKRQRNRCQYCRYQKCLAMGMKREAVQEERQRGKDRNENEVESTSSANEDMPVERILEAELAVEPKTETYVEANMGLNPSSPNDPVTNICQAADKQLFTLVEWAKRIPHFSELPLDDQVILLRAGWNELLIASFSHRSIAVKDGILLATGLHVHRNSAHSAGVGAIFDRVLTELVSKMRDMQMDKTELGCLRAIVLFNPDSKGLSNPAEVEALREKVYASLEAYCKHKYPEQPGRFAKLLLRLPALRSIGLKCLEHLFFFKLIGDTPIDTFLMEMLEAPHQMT
smiles,measurement,setting,value
Fc1ccccc1[C@@H](F)COC1CCC(Nc2ncnc3[nH]ncc23)CC1 (stereo not given in full),outcome,[1],inactive
same,outcome,[2],inactive
same,outcome,[3],inactive
same,outcome,[4],inactive
same,Potency,[5],12.2 µM (active)
same,outcome,[6],inactive
same,Potency,[7],inactive
same,Potency,[8],inactive
same,Potency,[9],inactive
COC(=O)c1cc(Cl)ccc1NS(=O)(=O)C(F)(F)F,Potency,[10],inactive
same,Potency,[11],inactive
same,outcome,[1],inactive
same,outcome,[2],inactive
same,outcome,[3],inactive
same,outcome,[4],inactive
same,Potency,[5],inactive
same,outcome,[6],inactive
same,Potency,[12],inactive
same,Potency,[13],inactive
same,Potency,[7],inactive
CO[C@H]1C=CO[C@@]2(C)Oc3c(C)c(O)c4c(O)c(c5c(c4c3C2=O)=NC2(CCN(CC(C)C)CC2)N=5)NC(=O)/C(C)=C\C=C/[C@H](C)[C@H](O)[C@@H](C)[C@@H](O)[C@@H](C)[C@H](OC(C)=O)[C@@H]1C,Potency,[11],inactive
same,outcome,[1],inactive
same,outcome,[2],inactive
same,outcome,[3],inactive
same,outcome,[4],inactive
same,Potency,[5],53.3 µM (active)
same,outcome,[14],inactive
same,outcome,[6],inactive
same,Potency,[13],inactive
same,Potency,[7],inactive
same,Potency,[9],inactive
CC[C@@H]([C@H](C)O)n1ncn(-c2ccc(N3CCN(c4ccc(OC[C@@H]5CO[C@@](Cn6cncn6)(c6ccc(F)cc6F)C5)cc4)CC3)cc2)c1=O,Potency,[10],inactive
same,Potency,[11],23.9 µM (active)
same,outcome,[1],inactive
same,outcome,[2],inactive
same,outcome,[3],inactive
same,outcome,[4],inactive
same,Potency,[5],0.944 µM (active)
same,outcome,[6],inactive
same,Potency,[12],inactive
same,Potency,[13],4.77 µM (active)
same,Potency,[9],inactive
CC(COc1ccc(C(C)(C)C)cc1)OS(=O)OCCCl (stereo not given),Potency,[10],inactive
same,Potency,[11],inactive
same,outcome,[1],inactive
same,outcome,[2],inactive
same,outcome,[3],inactive
same,outcome,[4],inactive
same,Potency,[5],24.5 µM (active)
same,outcome,[14],inactive
same,outcome,[6],inactive
same,Potency,[13],inactive
same,Potency,[8],3.88 µM (active)
same,Potency,[9],inactive
COCCOC,Potency,[10],inactive
same,Potency,[11],inactive
same,outcome,[1],inactive
same,outcome,[2],inactive
same,outcome,[3],inactive
same,outcome,[4],inactive
same,Potency,[5],41.3 µM (active)
same,outcome,[14],inactive
same,Potency,[13],inactive
same,Potency,[9],inactive
C/C(=N/NC(=O)c1ccncc1)C(=O)O,Potency,[10],inactive
same,outcome,[1],inactive
same,outcome,[2],inactive
same,outcome,[3],inactive
same,outcome,[4],inactive
same,Potency,[15],inactive
same,outcome,[6],inactive
same,Potency,[12],inactive
same,Potency,[13],inactive
same,Potency,[7],inactive
Cc1nccn1-c1ccc(Sc2cccc(C3(C(N)=O)CCOCC3)c2)cc1,Potency,[11],inactive
same,outcome,[1],inactive
same,outcome,[2],inactive
same,outcome,[3],inactive
same,outcome,[4],inactive
same,Potency,[5],5.45 µM (active)
same,outcome,[6],inactive
same,Potency,[13],inactive
same,Potency,[7],inactive
O=C(O)c1c(O)c(-c2ccccc2)nc2ccccc12,Potency,[10],inactive
same,Potency,[11],inactive
same,outcome,[1],inactive
same,outcome,[2],inactive
same,outcome,[3],inactive
same,outcome,[4],inactive
same,Potency,[15],inactive
same,outcome,[6],inactive
same,Potency,[13],inactive
same,Potency,[7],inactive
CCCCCCCCCCCCCCC[C@H](O)[C@@H](N)CO,Potency,[10],inactive
same,Potency,[11],inactive
same,outcome,[1],inactive
same,outcome,[2],inactive
same,outcome,[3],inactive
same,outcome,[4],inactive
same,Potency,[5],inactive
same,outcome,[14],inactive
same,outcome,[6],inactive
same,Potency,[12],inactive
same,Potency,[13],inactive
same,Potency,[7],inactive
same,Potency,[9],inactive
Cc1cc(OI)c(C(C)C)cc1-c1cc(C(C)C)c(OI)cc1C,Potency,[10],inactive
same,Potency,[11],inactive
same,outcome,[1],inactive
same,outcome,[2],inactive
same,outcome,[3],inactive
same,outcome,[4],inactive
same,Potency,[15],inactive
same,Potency,[12],inactive
same,Potency,[13],inactive
same,Potency,[7],inactive
same,Potency,[8],inactive
same,Potency,[9],inactive
N#C/C(=C1\SCC(c2ccccc2Cl)S1)n1ccnc1 (stereo not given),Potency,[10],inactive
same,Potency,[11],inactive
same,outcome,[1],inactive
same,outcome,[2],inactive
same,outcome,[3],inactive
same,outcome,[4],inactive
same,Potency,[15],inactive
same,outcome,[6],inactive
same,Potency,[13],inactive
same,Potency,[7],inactive
same,Potency,[8],inactive
same,Potency,[9],inactive
CCCCC(CC)COC(=O)COc1ccc(Cl)cc1C (stereo not given),Potency,[10],inactive
same,Potency,[11],inactive
same,outcome,[1],inactive
same,outcome,[2],inactive
same,outcome,[3],inactive
same,outcome,[4],inactive
same,Potency,[15],inactive
same,outcome,[6],inactive
same,Potency,[12],inactive
same,Potency,[13],inactive
same,Potency,[7],inactive
CCCCCCCCCCCC[N+](C)(C)CC(=O)[O-],outcome,[1],inactive
same,outcome,[2],inactive
same,outcome,[3],inactive
same,outcome,[4],inactive
same,Potency,[5],inactive
same,outcome,[14],inactive
same,outcome,[6],inactive
same,Potency,[13],24.5 µM (active)
same,Potency,[7],inactive
same,Potency,[8],inactive
same,Potency,[9],inactive
O=C(Nc1ccccc1)Nc1ccccc1,Potency,[10],inactive
same,Potency,[11],inactive
same,outcome,[1],inactive
same,outcome,[2],inactive
same,outcome,[3],inactive
same,outcome,[4],inactive
same,Potency,[5],inactive
same,outcome,[14],inactive
same,outcome,[6],inactive
same,Potency,[7],inactive
same,Potency,[8],inactive
same,Potency,[9],2.18 µM (active)
CNC(=O)N(c1ccccc1)c1ccccc1,Potency,[10],inactive
same,Potency,[11],inactive
same,outcome,[1],inactive
same,outcome,[2],inactive
same,outcome,[3],inactive
same,outcome,[4],inactive
same,Potency,[15],inactive
same,outcome,[6],inactive
same,Potency,[13],inactive
same,Potency,[7],inactive
same,Potency,[8],inactive
same,Potency,[9],inactive
[O]=[Bi],"viability change, negative = cytotoxic",[11],-2.19% [at 6.95 µM]
same,activation,[1],-0.308% [at 6.95 µM]
same,"activity, negative = cytotoxic",[2],3.69% [at 6.95 µM]
same,activation,[3],-0.917% [at 6.95 µM]
same,"activity change, negative = cytotoxicity",[4],9.83% [at 6.95 µM]
same,"activity, negative = cytotoxicity",[15],7.56% [at 8.39 µM]
same,activation,[12],-1.06% [at 6.98 µM]
same,"activity change, negative = cytotoxicity",[13],0.795% [at 6.97 µM]
same,"activity change, negative = cytotoxicity",[7],-0.124% [at 8.39 µM]
same,"activity, negative = inhibition",[8],92.1% [at 8.39 µM]
CC(=O)Oc1ccc2c(c1)CC[C@@H]1[C@@H]2CC[C@]2(C)[C@@H](O)CC[C@@H]12,Potency,[10],inactive
same,Potency,[11],inactive
same,outcome,[1],inactive
same,outcome,[2],inactive
same,outcome,[3],inactive
same,outcome,[4],inactive
same,Potency,[15],inactive
same,outcome,[6],inactive
same,Potency,[13],inactive
same,Potency,[7],inactive
same,Potency,[9],inactive
CCCCC(=O)O[C@]1(C(=O)CO)[C@@H](C)C[C@H]2[C@@H]3CCC4=CC(=O)C=C[C@]4(C)[C@@]3(F)[C@@H](O)C[C@@]21C,Potency,[11],inactive
same,outcome,[1],inactive
same,outcome,[2],inactive
same,outcome,[3],inactive
same,outcome,[4],inactive
same,Potency,[5],30.6 µM (active)
same,outcome,[14],inactive
same,Potency,[13],inactive
same,Potency,[7],inactive
same,Potency,[8],61.1 µM (active)
Cc1oc(C)c(C(=O)Nc2ccccc2)c1C,outcome,[1],inactive
same,outcome,[2],inactive
same,outcome,[3],inactive
same,outcome,[4],inactive
same,Potency,[15],inactive
same,outcome,[6],inactive
same,Potency,[13],inactive
same,Potency,[8],inactive
same,Potency,[9],inactive
Cc1cc2nc3ccc(=[N+](C)C)cc-3sc2cc1N,Potency,[11],inactive
same,outcome,[1],inactive
same,outcome,[2],inactive
same,outcome,[3],inactive
same,outcome,[4],inactive
same,Potency,[5],inactive
same,Potency,[7],26.6 µM (active)
same,Potency,[8],inactive
same,Potency,[9],1.88 µM (active)
